# Source: the supplement of paper PMC10646978
# ± gives the standard deviation.
# What was measured:
# Details in all cases: modulator concentration 10 µM
# [1] = tested on: RAW-Dual (murine macrophage reporter line); assay: NF-kB reporter (SEAP) activity fold change vs agonist alone; higher = enhanced NF-kB activity
# Method in brief: (§1)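 RAW-Dual murine macrophage reporter cells were plated at 50 000 per well in 384-well plates, pin-transferred compound to 10 μM final, and pre-incubated for 1 hour at 37 °C before a PRR agonist was added and the cells incubated overnight. NF-κB activity was read from supernatant SEAP with QUANTI-Blue at 620 nm absorbance, and IRF activity from Lucia luciferase with QUANTI-Luc by luminescence. Each signal was expressed as fold change by dividing by the mean agonist-only control on the same plate. Two replicate plates were averaged, with errors obtained by propagation.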
# [2] = tested on: RAW-Dual (murine macrophage reporter line); assay: IRF reporter (Lucia luciferase) activity fold change vs agonist alone; higher = enhanced IRF activity
# Method in brief: as §1
# [3] = tested on: RAW-Dual (murine macrophage reporter line); assay: viability score (confluency relative to resting cells, overnight) (fraction); higher = more viable, active = viable (0.7 or more)
# Method in brief: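 In 384-well plates, RAW-Dual macrophages received compound at a final 10 μM overnight. Two confluency masks were then made with IncuCyte software from IncuCyte images of all imaged wells. The viability score is defined as confluency relative to resting cells. Passing the cutoff required both masks to lie above 70% of resting cells.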
# [4] = agonist: CpG ODN 1826 0.5 ug/mL
SMILES,"NF-kB reporter [1, 4]",NF-kB reporter ([1]; agonist: LPS 0.1 ug/mL),NF-kB reporter ([1]; agonist: MPLA […]),IRF reporter ([2]; agonist: 3'3'-cGAMP 10 ug/mL),IRF reporter ([2]; agonist: LPS 0.1 ug/mL),IRF reporter ([2]; agonist: MPLA […]),viability score [3]
Cc1cccc(CN2CCN(C(c3ccccc3)c3ccc(Cl)cc3)CC2)c1.Cl.Cl (centres undefined),0.289 ± 0.013,0.913 ± 0.1,1.44 ± 0.082,1.35 ± 0.068,1.28 ± 0.27,1.27 ± 0.35,0.272 (inactive)
COc1ccc(OC)c2sc(NC(=O)C(C)C)nc12,0.97 ± 0.075,1.02 ± 0.059,1 ± 0.031,0.837 ± 0.06,0.885 ± 0.11,0.828 ± 0.14,0.993 (active)
CC(C)(C)C1=CC2(C=C(C(C)(C)C)C1=O)Nc1cccc3cccc(c13)N2,0.874 ± 0.12,1.08 ± 0.062,0.96 ± 0.075,0.754 ± 0.037,1.17 ± 0.11,0.942 ± 0.078,1.01 (active)
CC(=O)c1c(C)c2cnc(Nc3ccc(N4CCNCC4)cn3)nc2n(C2CCCC2)c1=O.Cl,1.27 ± 0.47,1.14 ± 0.064,1.22 ± 0.1,0.363 ± 0.014,0.898 ± 0.16,0.966 ± 0.16,0.982 (active)
Nc1nccs1,0.948 ± 0.14,1.22 ± 0.088,0.91 ± 0.055,0.89 ± 0.03,1.32 ± 0.16,1.2 ± 0.09,1 (active)
COc1cc(CNC2CCCc3ccccc32)cc(OC)c1OC (centres undefined),0.878 ± 0.074,1.02 ± 0.095,0.982 ± 0.04,0.865 ± 0.056,1.05 ± 0.087,0.972 ± 0.15,0.992 (active)
Cc1ccc(-n2ncc3c(Nc4cccc(C)c4)ncnc32)cc1,0.987 ± 0.2,1.14 ± 0.098,1.02 ± 0.1,0.938 ± 0.05,1.09 ± 0.23,1.19 ± 0.15,0.995 (active)
Nc1ncn([C@H]2C[C@H](O)[C@@H](CO)O2)c(=O)n1,1.3 ± 0.11,0.995 ± 0.054,1.15 ± 0.061,1.84 ± 0.32,1.09 ± 0.048,1.39 ± 0.27,0.963 (active)
COc1cccc(CCc2ccccc2OCC(CN(C)C)OC(=O)CCC(=O)O)c1.Cl (centres undefined),0.428 ± 0.063,0.948 ± 0.3,0.925 ± 0.057,0.512 ± 0.018,1.25 ± 0.31,0.984 ± 0.19,0.995 (active)
CCOc1ccccc1O[C@H](c1ccccc1)[C@H]1CNCCO1.CS(=O)(=O)O,0.873 ± 0.095,0.979 ± 0.061,1.03 ± 0.055,0.82 ± 0.045,0.905 ± 0.15,0.897 ± 0.074,0.99 (active)
CC1CCc2cc(F)cc3c(=O)c(C(=O)O)cn1c23 (centres undefined),0.961 ± 0.13,1.01 ± 0.074,1.01 ± 0.066,0.955 ± 0.066,0.872 ± 0.031,0.86 ± 0.16,0.999 (active)
CS(=O)(=O)N(CC(=O)NCCSCc1cccc(Cl)c1)c1ccc(F)cc1,0.742 ± 0.059,1.06 ± 0.059,0.857 ± 0.07,1.2 ± 0.03,1.13 ± 0.1,0.867 ± 0.26,1.01 (active)
C1N2CN3CN1CN(C2)C3,1.07 ± 0.085,1.04 ± 0.054,1.03 ± 0.033,0.961 ± 0.055,0.958 ± 0.092,0.949 ± 0.076,1 (active)
CN(C)CCC=C1c2ccccc2C=Cc2ccccc21.Cl,0.43 ± 0.079,1.25 ± 0.15,1.13 ± 0.069,0.406 ± 0.019,1.61 ± 0.14,1.18 ± 0.13,0.918 (active)
COCC(C)NC(=O)c1ccc(Cl)c(Cl)c1 (centres undefined),1.13 ± 0.12,0.926 ± 0.079,0.984 ± 0.043,0.953 ± 0.034,0.966 ± 0.05,0.992 ± 0.1,0.997 (active)
COc1cccc2c1C(=O)c1c(O)c3c(c(O)c1C2=O)C[C@@](O)(C(=O)CO)C[C@@H]3O[C@H]1C[C@H](N)[C@@H](O)[C@H](C)O1.Cl,0.114 ± 0.0074,0.0523 ± 0.0041,0.0992 ± 0.0043,0.0174 ± 0.0046,0.0179 ± 0.0063,0.0142 ± 0.0068,0.105 (inactive)
CCC(C)(Oc1ccc(C2(c3ccc(OC(C)(CC)C(=O)O)cc3)CCCCC2)cc1)C(=O)O (centres undefined),1.14 ± 0.26,1.09 ± 0.39,0.919 ± 0.063,0.946 ± 0.037,1.29 ± 0.44,1.24 ± 0.093,0.986 (active)
N#Cc1nc(-c2ccc(COc3ccccc3)o2)oc1N1CCCCC1,1.07 ± 0.06,1.24 ± 0.077,1.12 ± 0.069,1.27 ± 0.071,1.53 ± 0.1,1.3 ± 0.14,0.981 (active)
CCOC(=O)Nc1ccc(NCc2ccc(F)cc2)nc1N.O=C(O)/C=C/C(=O)O,1.21 ± 0.16,1.3 ± 0.34,0.885 ± 0.05,0.678 ± 0.043,1.3 ± 0.23,1.12 ± 0.09,0.977 (active)
COc1ccc(Nc2nc(Nc3ccc(F)cc3)nc(N3CCOCC3)n2)cc1OC,0.409 ± 0.059,1.61 ± 0.14,2.96 ± 0.16,0.413 ± 0.036,1.36 ± 0.17,2.15 ± 0.54,0.905 (active)
C[C@@H](O)[C@H]1C(=O)N2C(C(=O)O)=C(SCCNC=N)C[C@H]12 [Prestw-519],1.17 ± 0.11,0.986 ± 0.13,0.951 ± 0.036,0.981 ± 0.043,0.96 ± 0.044,0.928 ± 0.092,0.994 (active)
CCc1cc2c(-c3ccccc3)cc(=O)oc2cc1OC(C)=O,0.702 ± 0.12,1.09 ± 0.088,0.886 ± 0.085,0.974 ± 0.069,1.07 ± 0.3,1.07 ± 0.21,1 (active)
COCCN1CCC(NC(=O)c2cccc3ccccc23)CC1,1.16 ± 0.099,1.06 ± 0.096,0.958 ± 0.039,0.992 ± 0.083,1.02 ± 0.072,1.04 ± 0.12,0.998 (active)
O=C(CCc1ccc(F)c(Cl)c1)NCCn1nccn1,1.06 ± 0.052,1.06 ± 0.11,0.972 ± 0.056,1 ± 0.068,1.21 ± 0.076,1.06 ± 0.087,0.992 (active)
CCCCC(=O)N(Cc1ccc(-c2ccccc2-c2nn[nH]n2)cc1)C(C(=O)O)C(C)C (centres undefined),1.12 ± 0.27,0.965 ± 0.081,1.02 ± 0.082,0.71 ± 0.055,1.03 ± 0.14,1.04 ± 0.2,1 (active)
NS(=O)(=O)c1ccc(C(=O)O)cc1,0.892 ± 0.066,0.94 ± 0.096,1.06 ± 0.096,1.01 ± 0.054,1.01 ± 0.18,1 ± 0.31,0.994 (active)
COC(=O)CNC(c1ccccc1)c1cc(Br)ccc1NC(=O)c1ccccc1 (centres undefined),1.06 ± 0.18,1.03 ± 0.12,1.33 ± 0.21,1.06 ± 0.035,1.16 ± 0.13,1.63 ± 0.19,1.01 (active)
